FAS TE block: FAS thioesterase domain inhibitors, primary screen, biochemical, fluorescence intensity, uHTS. recombinant FAS-TE, OMFH fluorogenic substrate, fluorescence endpoint. inhibition, % at 15 µM. 360,000 compounds, 0.67% hits. AID 602261, 2012;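 active means compounds whose normalised, plate-corrected inhibition of enzyme fluorescence in the single-dose primary screen is 50% or more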
CendR NRP1 mod: modulators of CendR peptide binding to NRP-1, primary screen, biochemical, fluorescence polarization, uHTS | Neuropilin-1 (Homo sapiens), O14786 | FAM-RPARPAR peptide binding to NRP-1 | 360,000 compounds, 0.85% hits | AID 602438, 2012 | inhibition, % at 25 µM;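 active means inhibition or corrected inhibition above about 18%, plus a signal ratio from 0.5 to 1.5, limit read from the data, passing the limit was not always enough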
Target sequence (O14786 whole entry, looked up): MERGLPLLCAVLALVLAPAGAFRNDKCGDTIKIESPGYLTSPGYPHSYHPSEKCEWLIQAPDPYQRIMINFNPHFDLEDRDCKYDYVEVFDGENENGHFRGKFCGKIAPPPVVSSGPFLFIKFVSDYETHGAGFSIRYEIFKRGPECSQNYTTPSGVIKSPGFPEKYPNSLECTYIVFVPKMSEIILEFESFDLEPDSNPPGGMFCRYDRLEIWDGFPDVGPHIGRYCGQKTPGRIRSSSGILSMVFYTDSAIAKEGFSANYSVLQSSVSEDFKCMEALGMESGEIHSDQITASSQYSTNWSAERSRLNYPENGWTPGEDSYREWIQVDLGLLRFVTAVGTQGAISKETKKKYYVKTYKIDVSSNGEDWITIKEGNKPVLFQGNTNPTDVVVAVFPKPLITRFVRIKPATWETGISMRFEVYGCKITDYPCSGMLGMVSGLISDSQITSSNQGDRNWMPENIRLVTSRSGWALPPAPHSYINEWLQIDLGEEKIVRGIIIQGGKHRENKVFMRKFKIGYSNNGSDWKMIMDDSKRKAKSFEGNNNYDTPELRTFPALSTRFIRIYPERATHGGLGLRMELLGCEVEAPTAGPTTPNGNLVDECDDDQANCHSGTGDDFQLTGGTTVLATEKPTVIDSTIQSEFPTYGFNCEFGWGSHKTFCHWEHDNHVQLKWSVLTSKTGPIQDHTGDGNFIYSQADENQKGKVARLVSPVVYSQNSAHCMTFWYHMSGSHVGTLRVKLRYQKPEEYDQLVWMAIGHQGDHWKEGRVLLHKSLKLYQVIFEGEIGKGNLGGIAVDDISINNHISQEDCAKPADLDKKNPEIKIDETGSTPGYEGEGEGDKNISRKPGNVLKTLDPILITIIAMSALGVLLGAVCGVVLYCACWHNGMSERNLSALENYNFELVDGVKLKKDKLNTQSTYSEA
Myeloid diff MLP: induction of myeloid progenitor differentiation, primary screen, cell-based, flow cytometry, MLPCN library | ER-HoxA9 myeloid progenitors, lysozyme-GFP differentiation | calls only at 10 µM | 360,000 compounds, 1% hits | AID 624256, 2012;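 active means normalized GFP-positive differentiation at or above the plate's own cutoff, the solvent-only control mean plus 3 SD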;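 further: cells exposed to compound for four days before flow analysis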
NadD block: inhibitors of S. aureus NadD, primary screen, biochemical, colorimetric, uHTS; purified NadD enzyme, colorimetric absorbance read-out; 360,000 compounds, 0.78% hits; inhibition, % at 20 µM; Nicotinate-nucleotide adenylyltransferase NadD (Staphylococcus aureus N315); in the data active means inhibition above about 26%
CRFBP-R2 block: antagonists of CRF-BP/CRF-R2 complex, primary screen, cell-based, HEK293, calcium dye fluorescence, uHTS; inhibition, % at 11.8 µM; AID 588475, 2011; 350,000 compounds, 0.59% hits; CRF-induced calcium fluorescence;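 active means inhibition of the ligand-induced calcium signal above about 50% at the single tested concentration, limit read from the data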
Myeloid diff: inducers of myeloid progenitor differentiation, confirmation, cell-based, GFP/Mac1 flow cytometry, cherry pick 01; shares compounds with Myeloid diff MLP; ER-HoxA9 myeloid progenitors, GFP/Mac1 double-positive flow; calls only; 2,300 compounds, 2% hits;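 active means share of green or green-and-red cells above 9 and 9% in run 1 or 4 and 3% in run 2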
GFP autofluor: counter-screen for myeloid differentiation promoters: compound fluorescence; shares compounds with Myeloid diff MLP; ER-HoxA9 myeloid progenitors, no estrogen, GFP autofluorescence flow cytometry; vehicle wells 0%, positive control 100%; fluorescence response, % (concentration not given with the values); 2,300 compounds, 7.4% hits;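 active means over 5% cells positive for green fluorescent reporter, or over 2% positive for both it and APC stain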
A number is an active result; – = inactive; · = not tested or not shown; + = active, no number. An excerpt weighted towards active compounds, which were near 3.6% of everything screened.

SMILES | FAS TE block | CendR NRP1 mod | Myeloid diff MLP | NadD block | CRFBP-R2 block | Myeloid diff | GFP autofluor
CCCNC(=O)C1(C)CCCN(C(=O)/C=C/c2ccccc2)C1 (stereo not given) | – | – | – | – | · | · | ·
CN1CCN(C(=S)NC(=O)c2ccco2)CC1 | – | – | – | – | – | · | ·
Cc1nc2ccc(Nc3ccncc3)cc2s1 | – | – | – | – | – | · | ·
CCCCn1c(SCC(=O)Nc2cc(C)on2)nnc1-c1ccncc1 | – | – | – | – | – | · | ·
COc1cccc(N2CC(C(=O)Nc3nnc(SCC(=O)N4CCCC4)s3)CC2=O)c1 (stereo not given) | – | – | – | – | – | · | ·
Cc1n[nH]c(C)c1Sc1ccccc1[N+](=O)[O-] | – | – | – | – | – | · | ·
CCCc1nc2c3ccccc3ccn2c1Cc1ccccc1 | – | – | – | – | · | · | ·
CCOC(=O)[C@@H](C)N(C(=O)OC(C)(C)C)S(=O)(=O)N(Cc1ccccc1)[C@H](C(=O)OC)C(C)C | – | – | – | – | – | · | ·
CC(C)CC(=O)NC(NC(=S)Nc1ccccc1)C(Cl)(Cl)Cl (stereo not given) | – | – | – | – | – | – | –
O=C1CCCN1CCCNS(=O)(=O)c1ccc(Cl)c(C(=O)N2CCOCC2)c1 | – | – | – | – | – | – | –
CCCCc1nn(-c2cc(Cl)ccc2OC)c2c1C(=O)CC(C)(C)C2 | – | – | – | – | – | – | –
CCN(CC)C(=O)CN1C(=O)C2(OCC(C)(C)CO2)c2ccccc21 | – | – | – | – | – | · | ·
CCOC(=O)C1CCN(C(=O)CCc2nnc3ccc(NCc4ccco4)nn23)CC1 | – | – | + | – | – | – | –
COc1ccc(/C=C/c2cccc[n+]2C)c(O)c1 | – | – | – | – | – | + | –
CCOC(=O)C1=CCN(S(=O)(=O)c2ccc(C)cc2)C1c1cccc(Br)c1 (stereo not given) | – | – | – | – | · | · | ·
COc1ccc(CSc2nnnn2-c2ccccc2)cc1 | – | – | – | – | – | · | ·
O=C(NC(c1ccc(-c2ccccc2)cc1)c1cnccn1)C1CCN(CCN2C(=O)c3ccccc3C2=O)CC1 (stereo not given) | – | – | – | – | · | · | ·
COCCNC(=S)N1CCC(C(=O)c2ccc(C)cc2)CC1 | – | – | – | – | – | · | ·
CSc1ncnc2c1ncn2CCCNCCCN1CCCC1=O | – | – | + | – | – | – | –
Cc1ccc(C)c(/C(O)=C2\C(=O)C(=O)N(CCCn3ccnc3)C2c2ccncc2)c1 (stereo not given) | – | – | + | – | – | – | –
CC(C)C[C@H]1CN([C@@H](Cc2ccccc2)CN2CCC[C@H]2CN2C(=O)C(=O)NC[C@@H]2Cc2ccc(O)cc2)C(=O)C(=O)N1CCc1ccccc1 | – | – | – | – | · | · | ·
CC[C@]12C(=O)N(C)C[C@H]([C@@H]3C(=O)N(Cc4ccccc4)C(=O)[C@@H]31)N2C(=O)c1ccc(C(F)(F)F)cc1 | · | · | · | · | – | · | ·
CCC(C(=O)OCC(=O)Nc1cc(Cl)cc(Cl)c1)c1ccccc1 (stereo not given) | – | – | – | – | – | · | ·
N#C/C(=C\c1cccc([N+](=O)[O-])c1)C(=O)NCc1cccnc1 | – | – | – | – | – | · | ·
COC(=O)C(C)Sc1nnc2n(-c3cccc(C)c3)c(=O)c3c4c(sc3n12)CCCC4 (stereo not given) | – | – | – | – | – | – | –
SMILES | FAS TE block | CendR NRP1 mod | Myeloid diff MLP | NadD block | CRFBP-R2 block | Myeloid diff | GFP autofluor
COc1cccc(-c2nnc3n2N=C(c2cc(OC)ccc2OC)CS3)c1 | – | – | + | – | – | – | 10.6
CN(C)S(=O)(=O)NCC1CCCN(Cc2cc3ccccc3s2)C1 (stereo not given) | – | – | – | – | – | – | –
C[C@H](O)[C@@H]1C(=O)N2CCc3ccc(-c4ccccc4)cc3[C@@H]2C[C@@H]1N(C)C(=S)Nc1ccc(F)cc1 | – | – | – | – | – | – | 86.8
CCOc1cc(/C=C2\N=C(C)OC2=O)cc(Br)c1OCC(=O)OC | – | – | + | – | – | – | –
O=S(=O)(N/N=C\C=C\c1ccccc1)c1ccc(Cl)cc1 | – | – | – | – | – | – | –
CCNC(=O)NC(=O)CSc1ccc(S(=O)(=O)N2CCOCC2)cn1 | – | – | – | – | – | · | ·
CCOC(=O)c1c(N/N=C/c2cccnc2)n[nH]c1C | – | – | – | – | – | · | ·
COc1cccc(CNC(=O)CCC(=O)N2CCOCC2)c1 | – | – | – | – | – | · | ·
Cc1ccc(/C=N/NC(=O)c2cccc(S(=O)(=O)Nc3ccccc3Cl)c2)o1 | – | – | – | – | – | · | ·
CN(CCN1CCOCC1)C(=O)C1CCC(=O)N(Cc2ccc(Cl)cc2)C1 (stereo not given) | – | – | – | – | – | · | ·
O=C(NC1CCCC1)c1cnc2n(c1=O)CCS2 | – | – | – | – | – | – | –
O=C(N=Nc1c(O)[nH]c2ccccc12)c1ccco1 | – | – | – | – | – | · | ·
Cc1[nH]c2ccccc2c1C(=O)c1cc(Cc2ccccc2)sc1N | · | – | – | · | · | · | ·
Cc1ccc(S(=O)(=O)N2C[C@@H]3CCCC[C@@H]3[C@@H](C)[C@H]2c2cn(Cc3ccccc3)c3ncccc23)cc1 | – | – | – | – | – | – | –
CC(=O)Nc1ccc(NC(=O)c2ccccc2CC[N+](=O)[O-])cc1 | – | – | – | – | – | · | ·
O=[N+]([O-])c1ccccc1/C=C/CN1CCCCC1 | – | – | – | – | – | – | –
O=Cc1cn(CC(=O)N2CCCCCC2)c2ccccc12 | – | – | – | – | – | · | ·
CC(C)N1CCc2c(sc(NC(=O)c3nc4ccccc4s3)c2C(N)=O)C1 | – | – | + | – | – | – | –
COC(=O)c1sc2ccccc2c1-n1cccc1C(=O)C(=O)Nc1ccccc1 | – | – | – | – | – | – | –
O=[N+]([O-])c1ccc(Br)c(CN2CCN(c3ncc(Cc4ccccc4)cn3)CC2)c1 | · | – | – | · | · | · | ·
CC#C[C@@H](CC)c1ccc2ccn(C)c2c1 | – | – | – | – | – | · | ·
CC(CCc1ccco1)NC(=O)Cn1nc(Cc2ccncc2)c2ccccc2c1=O (stereo not given) | – | – | – | – | – | – | –
COc1ccc2sc3c(=O)[nH]c4ccccc4c3c2c1 | – | – | + | – | – | – | –
CC(=O)Nc1cc(-c2ccccc2Cl)cn2c(-c3ccc(S(C)(=O)=O)cc3)cnc12 | – | – | + | – | · | – | –
COc1ccc(N(CC(=O)NCc2ccccc2)C(=O)Cn2nnc(-c3ccccc3F)n2)cc1OC | – | – | – | – | – | · | ·
CN(CC(=O)Nc1ccc(F)cc1)C(=O)Cn1nnc(-c2ccccc2)n1 | – | – | – | – | – | · | ·
COc1ccc(Cn2c(C3CC3)nc3ccc(NC(=O)c4cccnc4)cc3c2=O)cc1 | – | 32 | + | – | – | – | 14

High-throughput results: PubChem BioAssay, several laboratories
